This excerpt belongs to a sample that is enriched for hits.
Giardia FBPA inh – Giardia lamblia aldolase inhibition; Potency, µM (top dose mostly 59.6 µM), usual class: inhibitors; purified Giardia FBPA; hit rate 0.71% among 290,000; note: nearly all actives have a fitted effect of over 55% in size
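Giardia FBPA (40 nM reagent) was preincubated 10 min at RT with compound (up to 57.5 uM final), then substrate plus GAPDH/TPI/NAD/arsenate coupling system with diaphorase/resazurin was added; resorufin fluorescence (525/598 nm) was read after 20 min.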
Shiga toxin inh – Shiga toxin inhibition; hit rate 9.2% among 290,000; inhibition, % at 38.7 µM; Vero cells, Shiga toxin protein synthesis inhibition reporter; in the data active = inhibition mostly above about 28%, no sharp cut-off; inactive = mostly below about 43%
LmPK inhibitor – blocks Leishmania mexicana pyruvate kinase activity. Q27686. purified LmPK, Kinase-Glo ATP luminescence, 1 h. Potency, µM (top dose mostly 57.5 µM), actives largely listed as inhibitors. hit rate 0.37% among 290,000
Target sequence (Q27686 whole entry, looked up): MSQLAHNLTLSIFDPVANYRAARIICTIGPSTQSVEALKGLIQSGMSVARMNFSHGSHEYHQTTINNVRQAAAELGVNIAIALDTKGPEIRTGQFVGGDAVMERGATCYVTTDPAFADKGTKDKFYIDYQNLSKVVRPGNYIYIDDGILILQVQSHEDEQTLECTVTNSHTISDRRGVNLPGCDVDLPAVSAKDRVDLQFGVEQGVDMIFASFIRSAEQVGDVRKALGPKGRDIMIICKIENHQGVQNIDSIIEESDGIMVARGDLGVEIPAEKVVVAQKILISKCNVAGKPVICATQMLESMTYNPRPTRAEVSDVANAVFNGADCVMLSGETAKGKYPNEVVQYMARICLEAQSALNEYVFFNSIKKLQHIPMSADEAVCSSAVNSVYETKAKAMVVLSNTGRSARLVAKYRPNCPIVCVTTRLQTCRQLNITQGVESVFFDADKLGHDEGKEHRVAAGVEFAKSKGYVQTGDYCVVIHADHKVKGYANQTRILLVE
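Pyruvate kinase activity monitored as ATP production (luciferase luminescence). Conditions: 0.1 nM enzyme, 0.5 mM PEP, 0.1 mM ADP, 1 h, RT; normalized against uninhibited and no-enzyme wells.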
Tb PYK inh – blocks Trypanosoma brucei pyruvate kinase. Q57TT1. Potency, µM (series often up to 76.8 µM), usual class: inhibitors. hit rate 0.12% among 410,000. TbPYK enzyme, Kinase-Glo Plus ATP luminescence, 45 min; note: nearly all actives have a fitted effect of over 50% in size
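Luminescence from Kinase-Glo Plus, added after a 45-minute room-temperature reaction, served as the end-point read-out. The enzyme and substrate were preincubated with compound before ADP (130 uM final) initiated turnover. Concentration-effect curves came from normalized qHTS data.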
RE007 growth inh – less growth of the S. pombe RE007 Vpr strain | Potency, µM (doses to about 92.2 µM), usual class: inhibitors | S. pombe RE007 Vpr strain, BacTiter-Glo ATP luminescence, 24 h | AID 651644 | hit rate 0.21% among 360,000; active = well fitted falling curve with a large enough effect; inconclusive = small, poorly fitted or top-dose-only effect; inactive = no such curve, though single readings can be large or run the other way; note: nearly all actives have a fitted effect of over 50% in size
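Fission yeast strain RE007, carrying one chromosomally integrated HIV-1 vpr copy, was seeded at OD 0.01 in PMG+AL medium with 23 nL pinned compound. After 24 h at 30 °C and 99% humidity, viability was read by BacTiter-Glo luminescence.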
Cycloheximide cs – counter-screen for Shiga toxin inhibitors: cycloheximide protein synthesis inhibition; cell reporter, cycloheximide protein synthesis inhibition counterscreen; max response, %; hit rate 12% among 300,000; AID 2314; in the data active = max response mostly above about 13%, no sharp cut-off; inactive = mostly below about 14%; note: read at 38.3 µM for the half of the compounds with a filed dose
A number is an active result; . = inactive; ? = inconclusive; / = no result shown; + = active, no number; [ ] = another dose, or the depositor's remark. Unless noted, calls come from the whole dose curve; as a rule, active = well fitted curve in the direction sought with a large enough effect; inconclusive = small, poorly fitted or top-dose-only effect, or another doubt; inactive = no such curve, though single readings can be large; an effect the other way counts as inactive or inconclusive.

SMILES	Giardia FBPA inh	Shiga toxin inh	LmPK inhibitor	Tb PYK inh	RE007 growth inh	Cycloheximide cs
N#C/C(=N\Nc1ccc(Cl)c(Cl)c1)C(=O)C1CC1	.	.	.	.	?	34.9
Nc1nnnn1/N=C/c1cc(Cl)ccc1O	.	.	.	.	.	.
Cc1cccc(NC(=O)CSc2nc3ccc(NC(=O)COc4ccc(Cl)cc4)cc3s2)c1	/	/	/	.	/	/
CCOc1ccc(CCNC(=O)C2CC(=O)N(CCc3ccccc3)C2)cc1OCC (configuration not stated)	.	.	.	.	.	.
O=c1c(CN2CCN(c3ccccn3)CC2)coc2ccccc12	.	87	.	.	.	66
CCN1CCc2c(sc(NC(=O)c3ccc(S(=O)(=O)N(C)C4CCCCC4)cc3)c2C(N)=O)C1	/	/	/	.	/	/
COc1ccc(-c2nc(CSCC(=O)NCCC(C)C)c(C)o2)cc1OC	/	/	/	.	/	/
CC(=O)c1ccc(N2CCN(C(=O)c3cccc(Oc4ccccc4)c3)CC2)cc1	.	.	.	.	.	35
CC(=O)Nc1ccc(-c2ccnc3c2CC(C(=O)NCCC(F)(F)F)O3)cc1 (configuration not stated)	/	/	/	.	.[18.4 µM]	/
COc1cc2c(cc1OC)CN(c1ccc3ccccc3n1)CC2	.	87.6	.	.	.	41.5
COc1cc(CC(=O)NCCc2ccc(OCc3ccccc3)cc2)c([N+](=O)[O-])cc1OC	.	.	.	.	.	48.9
O=C(c1ccc2c(=O)n(Cc3ccc(Cl)cc3)c(=S)[nH]c2c1)N1CCOCC1	?	23	.	.	.	26
O=C(NCC1CCCN(C(=O)c2cscn2)C1)c1ccccc1Cl (configuration not stated)	.	30.3	.	.	.	25.5
CCOC(=O)C1CCN(C2=C(NS(=O)(=O)c3ccc(Cl)cc3)C(=O)c3ccccc3C2=O)CC1	?	.	.	.	.	.
O=C(Nc1cccc(NC(=O)c2cccs2)c1)c1ccc2c(c1)OCCO2	.	21.4	.	.	.	22.6
COc1ccc(NC(=O)CNC(=O)c2ccco2)cc1	.	73	.	.	.	51
CCC1CCCCN1CCCNC(=O)c1[nH]c2ccccc2c1Sc1ccc(Cl)cc1 (configuration not stated)	/	/	/	.	/	/
Cc1c(Cc2ccc3c(c2)OCO3)sc(NC(=O)C2CC2)c1C(N)=O	.	.	.	.	.	.
CCOc1ccc2nc(NC(=O)Nc3ccccc3)sc2c1	.	.	.	.	.	21.5
C/C(=N\NC(=S)Nc1cccc(C)c1)c1ccco1	.	.	.	.	.	.
O=C(CSc1nccn1Cc1ccccc1)NC1CCCC1	/	.	.	.	?	25
CN(C)c1ccc(/C=C/C(=O)c2ccccc2O)cc1	.	.	.[11.5 µM]	.	.	40
Cc1nc2ccccc2c(=O)n1/N=C/c1cccnc1	.	.	.	.	.	.
CC1=C(C(=O)Nc2cccc(C(=O)NCc3ccc(F)cc3)c2)SCCO1	/	.	.	.	.	.
O=C(Nc1nc(-c2cccs2)cs1)c1cccc(S(=O)(=O)N2CCCCCC2)c1	.	99	.	.	.	21
SMILES	Giardia FBPA inh	Shiga toxin inh	LmPK inhibitor	Tb PYK inh	RE007 growth inh	Cycloheximide cs
Cc1ccc(CNC(=O)Cc2c(C)c3c(cc(C)c4c(C)coc43)oc2=O)cc1	/	/	/	.	/	/
CC(C)Cn1c(C23CC4CC(CC(C4)C2)C3)n[nH]c1=S	.	.	25µM	?	.	.
COC(=O)c1c(NC(=O)c2ccco2)sc2c1CCN(C(C)C)C2	.	.	.	.	.	.
C(=N\N=C\c1cccs1)/c1cccs1	.	71.2	.	.	.	45.1
FC(F)(F)c1ccc(-n2ccnc2)nc1	.	.	.	.	.	.
O=C(Cc1ccc(Cl)c(Cl)c1)N/N=C/c1cccnc1	.	.	.	.	.	.
CCOc1ccc(-c2c(C)nn3c(C)c(C(=O)Nc4ccccc4C(=O)OC)cnc23)cc1OCC	/	/	/	.	/	/
CCCOc1ccc(-c2cccc(NS(=O)(=O)c3ccc(CC)cc3)c2)nn1	/	/	/	.	/	/
CN(C)c1ccc(C(=O)Nc2ccc(CN3CCS(=O)(=O)CC3)cc2)cc1	.	.	.	.	.	36
O=C(CN1CCCc2ccccc21)N/N=C/c1ccc(O)cc1O	.	71	.	.	.	26
O=C(N/N=C/c1ccccn1)c1ccc([N+](=O)[O-])cc1	?	100.0	.	.	.	36.4
Oc1ccc(/C=N/Nc2cccc3cccnc23)c(O)c1	.	102.4	.	.	.	59.1
Cc1c(C(=O)NCc2ccco2)oc2c(F)cccc12	/	/	/	.	.	/
CCCOC1CCCN(C(=O)c2cc(COc3ccc(F)c(F)c3)on2)C1 (configuration not stated)	.	109	.	.	.	44
c1ccc2[nH]c(-c3ccncc3)nc2c1	.	68.3	.	.	.	19.3
O=[N+]([O-])c1cc(-c2ccc(C(=S)N3CCOCC3)o2)ccc1Cl	?	55	.	?	.	31
CC(C)CN(C[C@@H](O)[C@H](Cc1ccccc1)NC(=O)O[C@H]1CO[C@H]2OCC[C@H]21)S(=O)(=O)c1ccc(N)cc1	/	/	/	.	/	/
CCOC(=O)CNC(=O)CSc1nnc(NC(=O)c2ccccc2Cl)s1	.	59	.	.	.	29
COc1cc(Br)cc(/C=C/c2ccc3cccc(O)c3n2)c1O	.	75	.	.	.	32
COc1ccc2nc(NC(=O)CSc3nnc(C)s3)sc2c1	.	.	.	.	.	12
COc1cccc(-c2cc(=O)c3cc(NC(C)=O)ccc3[nH]2)c1	.	.	.	.	.	.
COc1cccc(NC(=O)C2CCC(CNS(=O)(=O)c3ccc4c(c3)CCCC(=O)N4)CC2)c1 (configuration not stated)	/	/	/	.	/	/
COc1ccccc1C(CNC(=O)c1ccc(C)c(S(=O)(=O)N2CCCCC2)c1)N1CCCC1 (configuration not stated)	/	/	/	.	.	/
O=C(O)c1cc(-c2ccc(Cl)cc2)n[nH]1	.	.	.	.	.	.
C=CCc1ccccc1OCc1nc2ccc(C)cc2[nH]1	/	/	/	.	/	/
O=C(N/N=C/c1sc2ccccc2c1O)c1cccc2ccccc12	.	.	.	.	.	25
O=C(CN1CCCCC1)N/N=C/c1ccc(Cl)cc1	.	45	.	.	.	14
